We go through 47 compounds from PubChem BioAssay AID624255 (Broad Institute, 2012).

A word on the inhibition: it is the relative decrease from the control value, in per cent.

Several values for one entry are separate records, joined by “and”; a condition that tells them apart may be missing. Identical values can stand only once. Among all 77,000 compounds or so, about 4,600 (6%) were called active. Not shown: some 1% with an inconclusive outcome. This is one part of a sample in which actives are shown more often than they occur. Values without a mark were called inactive.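 The calls were made as follows: active = mean inhibition above about 93%, with at least 55% of replicates each passing it (limit read from the data, passing the limit was not always enough); inconclusive = only one of those two conditions holds; inactive = neither condition holds.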

The experiment can be described thus: T. cruzi intracellular proliferation inhibitors, primary screen, cell-based, beta-gal Tulahuen parasites, NIH3T3 host, luminescence (AID 624255). As to conditions: T. cruzi beta-gal in NIH3T3, GalScreen luminescence, 90 h; at 8.34 µM; active compounds read high.
In the case of `OC[C@@H]1[C@H](c2ccc(C#Cc3ccccc3)cc2)[C@@H]2CN(Cc3cncnc3)CCCCN12`, the inhibition is 112% (active).

With `C[C@H]1CN([C@@H](C)CO)C(=O)Cc2cc(NC(=O)Cc3cn(C)c4ccccc34)ccc2O[C@@H]1CN(C)Cc1ccc(C(F)(F)F)cc1`, the inhibition was 103% (active).

As to `C[C@H](CO)N1C[C@H](C)[C@@H](CN(C)Cc2cccnc2)Oc2ncc(/C=C/c3ccccc3)cc2C1=O`, the inhibition is 12.8%.

Regarding `COc1ccc(NC(=O)N(C)C[C@H]2OCCCC[C@H](C)Oc3ccc(NC(=O)Nc4ccc(C(F)(F)F)cc4)cc3C(=O)N([C@@H](C)CO)C[C@@H]2C)cc1`, the inhibition was 110% (active).

`CCCNC(=O)C[C@@H]1CC[C@@H]2[C@H](COc3ccc(NC(=O)C4CCOCC4)cc3C(=O)N2C)O1`: the inhibition was 47.3%.

For `COc1cccc(S(=O)(=O)N2CCCCN3[C@H](C2)[C@@H](c2ccc(C4=CCCCC4)cc2)[C@@H]3CO)c1`, the inhibition is 51.4%.

Regarding `O=C(CCN1CCCCC1)NCC[C@H]1CC[C@@H](NC(=O)C2CCOCC2)[C@H](CO)O1`, the inhibition was 26.2%.

With `C[C@@H]1CN([C@H](C)CO)C(=O)c2cc(C#Cc3ccccn3)cnc2O[C@H]1CN(C)Cc1ccccc1`, the inhibition is 120% (active).

`C[C@H]1CCCCO[C@H](CN(C)CC2CCCCC2)[C@@H](C)CN([C@@H](C)CO)C(=O)c2cc(NS(=O)(=O)c3ccc(Cl)cc3)ccc2O1`: the inhibition was 88%.

Consider `C[C@H](CO)N1C[C@H](C)[C@H](CN(C)S(=O)(=O)c2ccccc2)Oc2ncc(-c3cccc(C(F)(F)F)c3)cc2C1=O`, for which the inhibition was 118% (active).

Turning to `O=C(Cc1ccncc1)Nc1ccc2c(c1)[C@@H]1C[C@H](CC(=O)N3CCCCC3)O[C@H](CO)[C@@H]1O2`, the inhibition is 14.2%.

For the compound `CC(C)C#Cc1ccc2c(c1)O[C@@H](CN(C)Cc1ccncc1)[C@@H](C)CN([C@@H](C)CO)S2(=O)=O`, the inhibition is 122% (active).

Turning to `COCC(=O)N(C)C[C@@H]1Oc2cc(C#CC3CC3)ccc2S(=O)(=O)N([C@H](C)CO)C[C@H]1C`, the inhibition was -43%.

Regarding `C[C@@H]1CN([C@@H](C)CO)C(=O)c2cc(NC(=O)CCCN(C)C)ccc2O[C@@H](C)CCCCO[C@@H]1CN(C)S(=O)(=O)c1ccc(Cl)cc1`, the inhibition is 25.4%.

As to `C[C@@H]1CN([C@H](C)CO)C(=O)c2cc(NC(=O)Nc3cccc4ccccc34)ccc2O[C@@H](C)CCCCO[C@H]1CN(C)S(=O)(=O)c1cccs1`, the inhibition was 23.5%.

Turning to `O=C(Nc1cccc(Cl)c1)N1C[C@@H]2[C@H](c3ccccc31)[C@H](CO)N2C(=O)C1CC1`, the inhibition was 45%.

As for `C[C@H]1CCCCO[C@@H](CN(C)Cc2ccc3c(c2)OCO3)[C@@H](C)CN([C@@H](C)CO)C(=O)c2cc(NC(=O)Nc3ccc(F)cc3)ccc2O1`, the inhibition is 77.3%.

`CC(C)NC(=O)N(C)C[C@H]1Oc2ncc(C#CC3CCCCC3)cc2C(=O)N([C@H](C)CO)C[C@@H]1C`: the inhibition was 84.2%.

On to `CC(C)(O)C#Cc1ccc([C@H]2[C@H]3CN(C(=O)c4ccncc4)CCCCN3[C@H]2CO)cc1`, for which the inhibition is 22%.

Regarding `COc1ccc(S(=O)(=O)Nc2ccc3c(c2)C(=O)N([C@H](C)CO)C[C@H](C)[C@@H](CN(C)C)OCCCC[C@H](C)O3)cc1`, the inhibition is 17.4% and 81.8%.

As to `O=C(c1cccnc1)N1C[C@H]2[C@@H](c3ccccc31)[C@H](CO)N2C(=O)C1CC1`, the inhibition was 32.1%.

Consider `C[C@@H]1CN([C@@H](C)CO)S(=O)(=O)c2ccc(C#CCN(C)C)cc2O[C@H]1CN(C)C(=O)C1CC1`, for which the inhibition is 94.7% (active).

As for `CCCC#Cc1ccc([C@H]2[C@@H](CO)N(C(=O)C3CC3)[C@H]2C#N)cc1`, the inhibition is 74.3%.

For the compound `C[C@H](O)C#Cc1ccc2c(c1)O[C@H](CN(C)Cc1cccnc1)[C@@H](C)CN([C@H](C)CO)S2(=O)=O`, the inhibition was 34.8%.

With `C/C=C/c1ccc([C@H]2[C@@H](CO)N[C@@H]2CN(CC)C(=O)CN2CCOCC2)cc1`, the inhibition is -25.4%.

On to `COCC(=O)Nc1ccc2c(c1)C(=O)N(C)C[C@@H](OC)[C@H](C)CN(C(=O)CC1CC1)[C@H](C)CO2`, for which the inhibition is 34.9%.

In the case of `CCCC#Cc1cnc2c(c1)C(=O)N([C@H](C)CO)C[C@H](C)[C@@H](CN(C)S(=O)(=O)c1ccccc1)O2`, the inhibition was 75.2%.

For `Cc1ccccc1-c1ccc([C@@H]2[C@@H](CO)N3CCCCN(C(=O)Nc4cccc(F)c4)C[C@H]23)cc1`, the inhibition was 91.9%.

With `C[C@@H]1CN([C@H](C)CO)S(=O)(=O)c2ccc(/C=C/c3ccccc3)cc2O[C@@H]1CN(C)Cc1ccccc1`, the inhibition was 81.9%.

Regarding `N#C[C@H]1N[C@H](CO)[C@@H]1c1ccc(C#Cc2ccccc2F)cc1`, the inhibition is 24.3%.

For `CN(C)C(=O)C[C@@H]1CC[C@H]2[C@@H](COC[C@H](O)CN2C(=O)c2ccncc2)O1`, the inhibition is 24.8%.

For `C[C@@H]1CN([C@H](C)CO)C(=O)c2cc(Br)cnc2O[C@@H]1CN(C)C(=O)Nc1ccc(F)cc1`, the inhibition was -142%.

Consider `Cc1ccc(S(=O)(=O)Nc2ccc3c(c2)C(=O)N(C)[C@@H]2CC[C@@H](CC(=O)O)O[C@H]2CO3)cc1`, for which the inhibition was 33.9%.

On to `COCC(=O)Nc1ccc2c(c1)[C@@H]1C[C@@H](CC(=O)N3CCN(C)CC3)O[C@H](CO)[C@@H]1O2`, for which the inhibition is -9.47%.

As to `CC(C)NC(=O)Nc1ccc2c(c1)C(=O)N([C@@H](C)CO)C[C@H](C)[C@H](CN(C)C(=O)Nc1ccc(F)cc1)OCCCC[C@@H](C)O2`, the inhibition is 10.6%.

With `C[C@H](CO)N1C[C@H](C)[C@H](CN(C)Cc2ccc(C(F)(F)F)cc2)Oc2ccc(NS(=O)(=O)c3ccc(Cl)cc3)cc2C1=O`, the inhibition is 127% (active).

On to `CO[C@H]1CN(C)C(=O)c2cc(NC(=O)C3CCC3)ccc2OC[C@H](C)N(C)C[C@H]1C`, for which the inhibition was 17%.

On to `C[C@@H]1CN([C@H](C)CO)S(=O)(=O)c2ccc(C#CC3CC3)cc2O[C@H]1CN(C)Cc1ccccc1F`, for which the inhibition is 81.5%.

On to `O=C(C[C@@H]1CC[C@@H]2[C@H](COC[C@H](O)CN2S(=O)(=O)c2ccc(Cl)cc2)O1)N[C@@H]1CCN(Cc2ccccc2)C1`, for which the inhibition is 43.9%.

Regarding `CN1CCCCN2[C@H](CO)[C@H](c3ccc(-c4ccc(F)cc4)cc3)[C@@H]2C1`, the inhibition was 14.5%.

As for `COc1ccc(C#Cc2ccc([C@@H]3[C@@H](CO)N4CCCCN(C(=O)c5ccncc5)C[C@@H]34)cc2)cc1`, the inhibition is 98.5% (active).

On to `CO[C@H]1CN(C)C(=O)c2cc(NC(=O)Nc3cccc(F)c3)ccc2OC[C@H](C)N(C(C)=O)C[C@H]1C`, for which the inhibition is 26.3%.

As to `CCC(=O)N1CCCCN2[C@H](C1)[C@@H](c1ccc(-c3ccc(F)cc3)cc1)[C@@H]2CO`, the inhibition was 101% (active).

On to `CN1C(=O)c2cc(NC(=O)c3ccno3)ccc2OC[C@H]2O[C@@H](CC(=O)NCC(F)(F)F)CC[C@@H]21`, for which the inhibition was -16.1%.

Turning to `CCC(=O)N1CCCCN2[C@H](CO)[C@@H](c3ccc(-c4cccnc4)cc3)[C@H]2C1`, the inhibition was 88.7%.

As for `CC(C)(O)C#Cc1ccc([C@@H]2[C@H](CO)N3CCCCN(C(=O)c4cccc(F)c4)C[C@@H]23)cc1`, the inhibition is 112% (active).

For `Cc1ccc(S(=O)(=O)Nc2ccc3c(c2)CC(=O)N([C@H](C)CO)C[C@@H](C)[C@H](CN(C)S(=O)(=O)c2c(C)noc2C)O3)cc1`, the inhibition is -10.8%.
